The list is not random: actives were taken first. Their share in the collection is about 2.1%.
APP transl inh: APP translation inhibition; SH-SY5Y APP 5'UTR-luciferase reporter, luminescence; inhibition, % at 2 µM; 190,000 compounds, 0.82% hits; AID 1285;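 active = inhibition above a set limit, derived from the sample mean plus 3 SD, cut at about 45% in these data; inconclusive = one replicate passes the limit while the other fails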
KLF5 inhibitor: inhibitors of KLF5 expression; DLD-1 KLF5 promoter-luciferase reporter, luminescence; inhibition, % at 5 µM; 290,000 compounds, 0.23% hits;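 active = inhibition above a per-plate limit of that plate's mean compound inhibition plus 3 SD, cut at about 60% in these data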;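 also: 0% = DMSO wells and 100% = LY294002 at 200 µM; higher means less KLF5 promoter-driven luciferase light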
Ba/F3 V617F tox: reduce viability of Ba/F3 cells dependent on JAK2V617F. Ba/F3 EpoR-JAK2V617F viability, ATP luminescence. inhibition, % at 5.6 µM. 220,000 compounds, 1.1% hits. AID 1446;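 active = inhibition above the campaign mean plus 3 SD over all tested compounds, cut at about 24% in these data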;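 also: cytokine-independent growth of Ba/F3 cells driven by EpoR plus mutant JAK2; 0% = DMSO-treated cells and 100% = JAK inhibitor I control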
IEC-6 tox: IEC-6 cytotoxicity, counter-screen for KLF5 inhibitors; AID 1825; 290,000 compounds, 0.78% hits; luminescence viability; inhibition, % at 5 µM;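 also: 0% = plate median of test compound wells and 100% = cytotoxic reference compound wells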
BaF3 parental: reduces parental Ba/F3 cell viability, JAK2V617F counter-screen. CellTiter-Glo ATP luminescence. inhibition, % at 5.6 µM. 220,000 compounds, 1.1% hits. AID 1486;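 active = inhibition above a per-campaign cutoff, the mean inhibition of all tested compounds plus 3 SD, cut at about 27% in these data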;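 also: 0% = DMSO wells and 100% = JAK Inhibitor I control wells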
aSyn 5UTR inh: 5' untranslated region of α-synuclein, MLPCN primary screen | alpha-synuclein 5'UTR reporter, inhibitor activity | inhibition, % (tested at 7.5 µM) | 300,000 compounds, 0.82% hits; in the data active = inhibition above about 60%; inconclusive = no clear call, values can overlap the other calls;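 also: H4 neuroglioblastoma cells stably carrying SNCA 5'UTR luciferase fusion; 0% = DMSO wells and 100% = positive control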
IEC-6 tox confirm: IEC-6 cytotoxicity, confirmation assay; inhibition, % at 5 µM; 1,900 compounds, 63% hits; IEC-6 rat intestinal epithelial viability, luminescence; shares compounds with IEC-6 tox;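 also: 0% = vehicle and 100% = reference cytotoxic drug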
An asterisk follows results filed as active; ? = inconclusive; · = no result shown. Rule as the data show it, unless noted: active = inhibition above about 22%; inactive = the rest.

SMILES	APP transl inh	KLF5 inhibitor	Ba/F3 V617F tox	IEC-6 tox	BaF3 parental	aSyn 5UTR inh	IEC-6 tox confirm
O=C(N/N=C/C(Br)=C\c1ccccc1)c1n[nH]c2c1CCC2	95.7*	44.1	85.0*	74.6*	78.4*	18.0	82.3*
Cc1nc2c(sc3nc4c(cc32)COC(C)(C)C4)c(=O)n1CC(=O)NCc1ccco1	-4.6	51.6	76.0*	62.9*	79.2*	-69.3	37.6*
CN=C(Nc1ccc(Br)cc1)SC1CC(=O)N(c2ccc(OC)cc2)C1=O (stereo unspecified)	-17.5	-11.6	-1.0	-12.1	-1.5	-10.1	·
COc1cccc(Cn2c(NCc3ccccn3)nc3c2c(=O)n(C)c(=O)n3C)c1	-19.6	-12.1	1.1	1.6	1.1	·	·
COc1ccc(C(=O)CSc2ncnc3nc[nH]c23)cc1	·	-32.4	0.1	-3.7	4.0	-15.9	·
CNCCCCOc1ccc(C(C)(C)C)cc1Cl	-22.8	-21.6	2.9	6.5	3.7	-21.5	·
CCCCN(CC)C(=O)c1oc2ccc(S(=O)(=O)N3CCCC3)cc2c1C	·	-44.2	·	3.4	·	25.9	·
COc1cc([N+](=O)[O-])ccc1NC(=O)CCS(=O)(=O)c1ccc2c(c1)n(C)c(=O)c(=O)n2C	·	-3.0	·	-11.5	·	-12.2	·
NC(=O)c1c(NC(=O)c2ccc([N+](=O)[O-])o2)sc2c1CCCC2	·	23.9	·	100.5*	·	95.3*	38.9*
Cc1ccc(S(=O)(=O)N(CC(=O)NCC2CCCO2)C2CCCCC2)cc1 (stereo unspecified)	·	-16.4	·	-0.8	·	9.8	·
COCCCN1C(=O)C(=O)/C(=C(/O)c2ccc(S(=O)(=O)N3CCOCC3)cc2)C1c1ccc(OC)cc1 (stereo unspecified)	·	-4.6	·	4.2	·	-3.6	·
COc1cccc(NC(=O)CN(C)C(=O)c2c(-c3ccccc3)noc2C)c1	·	-16.3	·	0.0	·	3.8	·
COc1nc(OC)nc(Oc2ccc(Cl)cc2[N+](=O)[O-])n1	4.8	-29.5	-6.6	0.3	-5.1	-36.4	·
COc1ccc(NC(=O)CCC(=O)OCc2ccc([N+](=O)[O-])cc2)cc1	-9.3	6.8	1.7	-0.6	3.6	-2.8	·
CN1/C(=C\C(=O)CSc2cccc[n+]2[O-])C(C)(C)c2ccccc21	-8.9	-20.9	8.3	103.9*	23.3	13.4	-6.7
CSc1nccc(-c2nn(-c3ccc(C)cc3)ccc2=O)n1	21.4	9.8	75.1*	51.2*	75.6*	36.8	38.5*
CCC(=O)N1CCN(c2nc3ccc(Br)cc3s2)CC1	·	-141.2	·	5.7	·	-116.8	·
CN1C2CCC1/C(=C\c1ccccc1F)C(=O)/C2=C/c1ccccc1F	0.0	-23.5	17.4	32.8*	3.7	-89.4	-0.3
COc1ccc(S(=O)(=O)Nc2cc(Cl)ccc2OC)cc1	86.9*	58.8	81.3*	68.5*	71.9*	44.3	52.6*
Cc1ccc(Nc2nc(=O)c3cccnc3s2)c(Br)c1	·	15.4	50.8*	65.4*	48.2*	41.8	41.8*
CCc1[nH]nc(C(=O)N2CCCC(Nc3cccc(F)c3)C2)c1C (stereo unspecified)	·	-34.7	·	-2.0	·	-33.5	·
CC1CN(C(=O)c2ccc(NS(=O)(=O)c3ccc(F)c(F)c3)cc2)CC(C)O1 (stereo unspecified)	·	·	·	·	·	12.8	·
CCOc1ccc(/C=N/NC(=O)c2[nH]c3ccc(C)cc3c2C)cc1	·	-9.8	·	5.8	·	5.1	·
CCCc1nc(SCc2ccc(OCC)cc2)n[nH]1	·	-23.1	·	1.4	·	-10.3	·
O=C(Nc1ccccc1)Nc1ccc(-n2ccc(C(F)(F)F)n2)cc1	·	-138.3	57.7*	22.1*	63.0*	-276.6	23.2*
SMILES	APP transl inh	KLF5 inhibitor	Ba/F3 V617F tox	IEC-6 tox	BaF3 parental	aSyn 5UTR inh	IEC-6 tox confirm
COC(=O)CC1COc2ccccc2N1S(=O)(=O)c1ccc(OC)cc1 (stereo unspecified)	·	32.1	·	31.2*	·	-22.6	0.1
CN1CCc2c(sc(NC(=O)c3ccc([N+](=O)[O-])o3)c2C(N)=O)C1	·	34.0	·	100.6*	·	85.5*	87.9*
C=CCn1c(SCc2c(C)noc2C)nc2ccccc2c1=O	94.5*	57.6	71.1*	82.7*	71.7*	79.7*	56.5*
COc1cccc(CN(C)Cc2cc(=O)oc3c(C)c(C)ccc23)c1	·	-42.2	·	61.0*	·	30.3	39.0*
O=C(Nc1ccc(S(=O)(=O)N2CCCCCC2)cc1)c1[nH]ncc1[N+](=O)[O-]	·	-1.4	·	29.1*	·	86.1*	7.4
O=C(CCl)N(c1ccccc1)c1c[nH]c2ccccc12	32.0	0.8	101.1*	33.8*	50.0*	30.5	10.3
Cc1ccccc1Oc1nc2c(C)cccn2c(=O)c1/C=C(\C#N)C(=O)NC1CCS(=O)(=O)C1 (stereo unspecified)	·	10.6	-6.3	55.2*	-0.4	20.8	29.3*
COc1ccc(N2CCCC2)c(NC(=O)c2ccc([N+](=O)[O-])o2)c1	·	-11.1	·	32.7*	·	-70.2	12.5
Cc1cc(C(=O)N2CCN(C/C=C/c3ccccc3)CC2)cs1	-16.4	1.7	0.2	45.3*	2.7	15.9	-16.0
CCOc1ccc2nc(SCC(=O)NC3CCCCC3)[nH]c2c1	·	-15.2	·	3.0	·	2.4	·
Cc1cc2nccc(-c3ccc(OCCCF)cc3)n2n1	·	-12.8	·	6.7	·	13.6	·
CCC1=Nc2cc(C(=O)O)ccc2Sc2ccccc21	-8.5	11.2	-6.0	-4.0	4.6	6.7	·
CC1(c2ccccc2)NC(=O)N(CC(=O)Nc2ccccc2N2CCCC2)C1=O (stereo unspecified)	·	·	·	·	·	0.2	·
CCCN1C(=O)/C(=C/c2ccc(C)s2)SC1=Nc1ccc(OC)cc1	0.0	-13.6	1.1	-2.0	-0.9	15.4	·
CCCC(=O)N1CCN(c2ccc(NC(=O)c3ccc([N+](=O)[O-])o3)cc2)CC1	70.1*	-5.4	90.2*	90.5*	45.0*	39.6	44.8*
CCS(=O)(=O)c1ncc(Cl)c(C(=O)Nc2ccc(S(=O)(=O)N3CCC(C)CC3)cc2)n1	·	42.9	·	95.9*	·	65.1*	7.9
Cc1cc2nc(C3CCN(Cc4nnnn4Cc4ccccc4)CC3)[nH]c2cc1C	39.8	22.9	72.3*	71.8*	68.3*	74.2*	52.1*
COc1ccc(Nc2nc(-c3sc(C)nc3C)cs2)cc1	·	44.5	·	76.4*	·	39.1	56.1*
CC(=O)N(c1ccc(C)cc1)c1nc(C)cc(C)c1C#N	·	-16.8	-2.2	-2.1	4.2	20.6	·
CC(/C=C/C=C/c1ccccc1)=N/NC(=O)c1ccc2c(c1)OCCO2	·	-29.9	-3.0	7.4	-1.3	-38.0	·
Cc1sc2ncnc(N3CCC(C)CC3)c2c1C	-6.5	-0.4	-1.0	1.7	4.0	47.5	·
O=C(Nc1cnn(Cc2ccc(Cl)cc2)c1)c1ccc([N+](=O)[O-])cc1	12.9	5.8	-1.4	-3.4	1.8	21.8	·
CCC(=O)N1CCN(c2ccc(NC(=O)c3ccco3)cc2Cl)CC1	·	-59.4	·	1.8	·	-43.3	·
Cn1ncc2c(O/N=C(\N)c3ccc(C(C)(C)C)cc3)ncnc21	·	-29.5	75.0*	92.7*	36.1*	104.1*	21.2
CCOC(=O)c1c(-c2ccc(OC)cc2)oc2cc(Br)c(O)cc12	·	-16.2	·	-4.4	·	24.9	·
CCOC(=O)c1[nH]c(C)c(C(=O)Nc2ccccc2C)c1C	84.2*	47.3	71.0*	56.1*	66.5*	-27.2	51.1*
O=C(Nc1ccc(N2CCCCC2)cc1)c1ccc([N+](=O)[O-])o1	·	10.4	·	80.3*	·	-214.2	15.0
CC(C)c1nc2cc(C(=O)N3CCN(c4cnccn4)CC3)ccc2o1	·	-14.1	·	-6.2	·	-12.1	·
